In PubChem BioAssay (EPA / NIEHS):
“And” between values parts separate entries of the source, which are not always exact repeats. Equal entries are not always repeated. Records with an inconclusive call do not appear. The source made the active and inactive calls. Rule for the calls: active = hit-call score of the fitted dose curve at least 0.9, where 1 is the maximum; inconclusive = response in the unintended direction; inactive = score below 0.9.

Experiments:
[1] = target: Cytochrome P450 3A4 (Homo sapiens) (UniProt P08684); assay: NVS_ADME_hCYP3A4: NovaScreen (NVS) CYP450-related Enzyme Activity (ADME) Assay for human CYP3A4 (AID 2283110)
Cytochrome P450 3A4 (Homo sapiens), sequence (P08684 whole entry, looked up): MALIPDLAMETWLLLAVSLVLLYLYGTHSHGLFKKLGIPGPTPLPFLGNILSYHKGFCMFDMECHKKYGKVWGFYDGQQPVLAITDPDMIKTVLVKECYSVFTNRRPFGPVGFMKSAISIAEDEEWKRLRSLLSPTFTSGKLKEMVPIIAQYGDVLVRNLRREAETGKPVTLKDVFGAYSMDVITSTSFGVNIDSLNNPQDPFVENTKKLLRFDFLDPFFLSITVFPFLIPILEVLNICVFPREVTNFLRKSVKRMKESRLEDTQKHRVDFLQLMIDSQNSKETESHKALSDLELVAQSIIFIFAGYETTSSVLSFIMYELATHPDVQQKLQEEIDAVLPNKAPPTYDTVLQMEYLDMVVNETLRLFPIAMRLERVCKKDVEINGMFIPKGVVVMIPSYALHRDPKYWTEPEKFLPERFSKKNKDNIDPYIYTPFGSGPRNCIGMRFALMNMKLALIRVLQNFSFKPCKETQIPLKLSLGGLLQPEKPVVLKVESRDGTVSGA
How it was run: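 Compounds screened in duplicate at 10 uM, with follow-up concentration-response for actives, against insect-cell-expressed recombinant enzyme. Activity read by fluorescence 0.33 h after dosing; loss of signal versus acetonitrile control indicates inhibition.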

[2] = target: Cytochrome P450 2C19 (Homo sapiens) (UniProt P33261); assay: NVS_ADME_hCYP2C19: NovaScreen (NVS) CYP450-related Enzyme Activity (ADME) Assay for human CYP2C19 (AID 2283113);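 for AC50: potency for inhibition seen as loss of fluorescent signal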
How it was run: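 Recombinant insect-cell-expressed enzyme, fluorescent substrate, 1 h after chemical addition, fluorescence intensity. Baseline = acetonitrile vehicle; activity scored as signal loss. Primary HTS single concentration 10 uM, duplicate; actives retested in concentration series.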

[3] = target: human AKT serine/threonine Kinase 1 (AKT1), AKT1 (gene 207) (UniProt P31749); assay: NVS_ENZ_hAKT1: NovaScreen (NVS) Enzymatic Assay for human AKT serine/threonine Kinase 1 (AKT1) (AID 2283138)
human AKT serine/threonine Kinase 1 (AKT1), AKT1 (gene 207), sequence (P31749 whole entry, looked up): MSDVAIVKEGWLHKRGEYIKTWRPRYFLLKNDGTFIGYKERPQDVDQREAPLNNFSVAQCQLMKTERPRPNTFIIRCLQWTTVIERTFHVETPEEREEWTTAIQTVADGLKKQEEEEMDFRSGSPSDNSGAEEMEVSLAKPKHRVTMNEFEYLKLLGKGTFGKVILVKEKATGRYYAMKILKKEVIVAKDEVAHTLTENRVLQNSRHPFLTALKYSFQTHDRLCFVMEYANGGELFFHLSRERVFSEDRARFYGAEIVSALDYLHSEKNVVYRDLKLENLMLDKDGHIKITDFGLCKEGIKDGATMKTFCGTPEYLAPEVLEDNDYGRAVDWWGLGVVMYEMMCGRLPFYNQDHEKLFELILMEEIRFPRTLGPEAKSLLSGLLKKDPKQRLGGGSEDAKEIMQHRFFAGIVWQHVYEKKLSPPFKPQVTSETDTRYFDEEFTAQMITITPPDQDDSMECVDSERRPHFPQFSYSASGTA
How it was run: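 Fluorescence and mobility-shift readout of kinase activity, taken 1 h post-dosing in a cell-free format with recombinant protein. Primary screen at 25 uM in duplicate; hits (e.g. 30% inhibition) retested in concentration series topping at 50 uM.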

Caspase-3 (Homo sapiens) = Caspase-3 (Homo sapiens) (UniProt P42574); assay: NVS_ENZ_hCASP3: NovaScreen (NVS) Enzymatic Assay for human Caspase 3 (CASP3) (AID 2283139)
Caspase-3 (Homo sapiens), sequence (P42574 whole entry, looked up): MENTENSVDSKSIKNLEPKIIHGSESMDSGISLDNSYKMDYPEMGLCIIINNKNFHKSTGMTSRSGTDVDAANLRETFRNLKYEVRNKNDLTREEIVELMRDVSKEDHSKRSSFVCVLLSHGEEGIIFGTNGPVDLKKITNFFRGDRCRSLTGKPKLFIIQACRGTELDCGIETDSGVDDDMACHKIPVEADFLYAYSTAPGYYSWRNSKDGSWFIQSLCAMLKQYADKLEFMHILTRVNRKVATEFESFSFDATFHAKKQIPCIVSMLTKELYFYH
How it was run: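 Single-concentration screening at 25 uM in duplicate, with concentration-response follow-up to a 50 uM maximum for chemicals passing the threshold. Caspase-3 (human, E. coli-expressed) activity was read as substrate fluorescence after 1 h, with loss of signal relative to DMSO.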

[4] = target: human CYP2D6, CYP2D6 (gene 1565) (UniProt P10635); assay: NVS_ADME_hCYP2D6: NovaScreen (NVS) CYP450-related Enzyme Activity (ADME) Assay for human CYP2D6 (AID 2283107)
How it was run: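 Fluorescence intensity read 1 h post-dosing; insect-cell-expressed recombinant protein with fluorogenic substrate, no cells. Activity is scored as signal loss relative to acetonitrile baseline, first at a single 10 uM concentration in duplicate, then as concentration series for confirmed actives.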

CDK2 (gene 1017) = CDK2 (gene 1017) (UniProt P24941); assay: NVS_ENZ_hCDK2: NovaScreen (NVS) Enzymatic Assay for human Cyclin-Cependent Kinase 2 (CDK2) (AID 2283144)
How it was run: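 Compounds screened in duplicate at 25 uM, then in singleton concentration-response to a maximum of 50 uM, against recombinant CDK2; kinase activity read 1 hr after dosing by fluorescence with mobility-shift separation of substrate and product.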

[5] = target: human Casein Kinase 1-delta (CK1D), CSNK1D (gene 1453) (UniProt P48730); assay: NVS_ENZ_hCK1D: NovaScreen (NVS) Enzymatic Assay for human Casein Kinase 1-delta (CK1D) (AID 2283148)
human Casein Kinase 1-delta (CK1D), CSNK1D (gene 1453), sequence (P48730 whole entry, looked up): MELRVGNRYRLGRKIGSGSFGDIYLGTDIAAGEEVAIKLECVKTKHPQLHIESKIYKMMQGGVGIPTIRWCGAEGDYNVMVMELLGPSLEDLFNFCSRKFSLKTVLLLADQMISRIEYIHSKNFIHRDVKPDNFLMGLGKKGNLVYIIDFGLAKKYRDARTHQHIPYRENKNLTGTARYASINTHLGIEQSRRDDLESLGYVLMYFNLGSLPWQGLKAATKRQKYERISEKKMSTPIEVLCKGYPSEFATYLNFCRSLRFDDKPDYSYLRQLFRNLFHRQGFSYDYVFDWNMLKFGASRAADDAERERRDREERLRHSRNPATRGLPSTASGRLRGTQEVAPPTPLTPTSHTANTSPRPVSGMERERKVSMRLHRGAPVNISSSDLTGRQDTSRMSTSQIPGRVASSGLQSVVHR
How it was run: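 Recombinant human CK1-delta, cell-free; fluorescent substrate with electrophoretic mobility-shift separation of product, read 1 h after dosing. Single 25 uM duplicate screen, then concentration-response up to 50 uM; loss of signal vs DMSO.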

[6] = target: human Colony Stimulating Factor 1 Receptor (CSF1R), CSF1R (gene 1436) (UniProt P07333); assay: NVS_ENZ_hCSF1R: NovaScreen (NVS) Enzymatic Assay for human Colony Stimulating Factor 1 Receptor (CSF1R) (AID 2283150)
human Colony Stimulating Factor 1 Receptor (CSF1R), CSF1R (gene 1436), sequence (P07333 whole entry, looked up): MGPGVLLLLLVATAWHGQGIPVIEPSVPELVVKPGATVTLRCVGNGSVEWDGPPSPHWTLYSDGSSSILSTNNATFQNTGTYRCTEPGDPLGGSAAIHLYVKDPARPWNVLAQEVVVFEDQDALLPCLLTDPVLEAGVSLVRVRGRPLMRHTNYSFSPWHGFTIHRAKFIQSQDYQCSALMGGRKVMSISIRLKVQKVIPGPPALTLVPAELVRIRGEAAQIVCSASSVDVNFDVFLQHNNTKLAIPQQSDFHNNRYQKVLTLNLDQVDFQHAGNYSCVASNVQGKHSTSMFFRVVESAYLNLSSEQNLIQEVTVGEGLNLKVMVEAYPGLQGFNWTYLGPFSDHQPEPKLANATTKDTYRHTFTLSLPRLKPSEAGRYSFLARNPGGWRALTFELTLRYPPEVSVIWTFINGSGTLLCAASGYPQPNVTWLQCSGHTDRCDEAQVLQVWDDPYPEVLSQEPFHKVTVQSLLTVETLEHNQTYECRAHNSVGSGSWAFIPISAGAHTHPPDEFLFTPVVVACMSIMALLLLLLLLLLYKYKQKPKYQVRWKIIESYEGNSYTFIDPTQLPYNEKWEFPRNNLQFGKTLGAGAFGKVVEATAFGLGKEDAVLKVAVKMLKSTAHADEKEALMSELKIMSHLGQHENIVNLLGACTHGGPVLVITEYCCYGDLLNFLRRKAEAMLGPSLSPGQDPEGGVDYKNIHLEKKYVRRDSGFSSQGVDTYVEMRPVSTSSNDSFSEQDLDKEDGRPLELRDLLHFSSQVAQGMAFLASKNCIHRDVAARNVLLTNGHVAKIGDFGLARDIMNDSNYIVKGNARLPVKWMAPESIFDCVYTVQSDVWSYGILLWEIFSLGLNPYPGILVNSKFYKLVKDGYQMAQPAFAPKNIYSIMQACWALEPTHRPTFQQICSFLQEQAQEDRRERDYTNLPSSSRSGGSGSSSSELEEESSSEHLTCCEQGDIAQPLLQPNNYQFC
How it was run: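 Compounds screened in duplicate at 25 uM, then concentration-response (top 50 uM) for those passing threshold such as 30% inhibition; recombinant CSF1R activity measured 1 h post-dosing via fluorescent substrate/product mobility-shift separation, loss of signal versus DMSO.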

[7] = target: human Caspase 5 (CASP5), CASP5 (gene 838) (UniProt P51878); assay: NVS_ENZ_hCASP5: NovaScreen (NVS) Enzymatic Assay for human Caspase 5 (CASP5) (AID 2283137)
human Caspase 5 (CASP5), CASP5 (gene 838), sequence (P51878 whole entry, looked up): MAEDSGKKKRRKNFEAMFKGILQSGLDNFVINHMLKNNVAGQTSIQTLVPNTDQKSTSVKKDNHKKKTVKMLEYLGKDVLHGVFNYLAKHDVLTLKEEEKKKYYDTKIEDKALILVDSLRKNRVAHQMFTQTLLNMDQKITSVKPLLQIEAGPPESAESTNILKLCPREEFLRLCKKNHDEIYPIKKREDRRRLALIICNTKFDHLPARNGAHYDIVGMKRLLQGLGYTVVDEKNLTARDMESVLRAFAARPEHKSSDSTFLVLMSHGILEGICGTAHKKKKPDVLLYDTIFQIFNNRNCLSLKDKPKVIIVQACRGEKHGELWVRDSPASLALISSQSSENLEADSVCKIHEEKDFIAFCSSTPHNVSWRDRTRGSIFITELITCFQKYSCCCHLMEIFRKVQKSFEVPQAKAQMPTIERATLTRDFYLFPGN
How it was run: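 Fluorescent substrate readout of CASP5 activity (loss-of-signal), measured 2 h post-dose. Protein expressed in E. coli. Primary screen duplicate at 25 uM; actives meeting threshold (e.g., 30% inhibition) rerun singleton, max 50 uM.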

[8] = target: human Caspase 8 (CASP8), CASP8 (gene 841) (UniProt Q14790); assay: NVS_ENZ_hCASP8: NovaScreen (NVS) Enzymatic Assay for human Caspase 8 (CASP8) (AID 2283146)
human Caspase 8 (CASP8), CASP8 (gene 841), sequence (Q14790 whole entry, looked up): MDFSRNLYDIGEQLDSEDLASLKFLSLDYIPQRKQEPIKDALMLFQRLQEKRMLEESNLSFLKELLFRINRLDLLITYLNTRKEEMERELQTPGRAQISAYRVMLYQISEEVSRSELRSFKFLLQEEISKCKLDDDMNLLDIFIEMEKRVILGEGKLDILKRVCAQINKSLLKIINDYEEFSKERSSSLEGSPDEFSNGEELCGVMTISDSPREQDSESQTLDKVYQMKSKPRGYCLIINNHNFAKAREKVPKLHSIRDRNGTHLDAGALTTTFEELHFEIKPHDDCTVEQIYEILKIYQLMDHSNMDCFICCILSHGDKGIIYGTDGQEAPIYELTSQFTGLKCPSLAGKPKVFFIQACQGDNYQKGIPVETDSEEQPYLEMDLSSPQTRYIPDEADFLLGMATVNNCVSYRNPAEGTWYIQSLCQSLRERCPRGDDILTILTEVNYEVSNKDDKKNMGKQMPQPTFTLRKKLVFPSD
How it was run: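 The primary screen tested compounds in duplicate at a single 25 uM concentration, with actives followed up in concentration series. Activity of recombinant (E. coli) protease was measured by fluorescence 1 h post-dose, as signal loss against DMSO.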

[9] = target: human Beta-secretase (BACE), BACE1 (gene 23621) (UniProt P56817); assay: NVS_ENZ_hBACE: NovaScreen (NVS) Enzymatic Assay for human Beta-secretase (BACE) (AID 2283140);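 note: hits are inhibitors that reduce fluorescent substrate signal versus DMSO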
human Beta-secretase (BACE), BACE1 (gene 23621), sequence (P56817 whole entry, looked up): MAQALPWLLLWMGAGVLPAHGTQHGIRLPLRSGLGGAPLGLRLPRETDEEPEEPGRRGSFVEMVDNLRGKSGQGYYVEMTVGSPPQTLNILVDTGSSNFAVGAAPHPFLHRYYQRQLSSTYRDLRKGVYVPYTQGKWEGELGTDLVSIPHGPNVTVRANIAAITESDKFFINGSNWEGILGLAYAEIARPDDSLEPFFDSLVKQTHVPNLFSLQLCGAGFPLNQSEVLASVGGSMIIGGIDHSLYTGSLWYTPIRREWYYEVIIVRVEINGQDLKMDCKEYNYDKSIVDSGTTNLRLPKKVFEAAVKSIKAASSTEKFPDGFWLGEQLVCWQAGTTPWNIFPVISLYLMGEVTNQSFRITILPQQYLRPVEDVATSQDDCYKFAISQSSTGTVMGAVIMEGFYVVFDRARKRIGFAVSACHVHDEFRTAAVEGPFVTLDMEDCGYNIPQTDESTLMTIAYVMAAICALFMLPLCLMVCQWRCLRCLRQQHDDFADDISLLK
How it was run: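 SF9-expressed enzyme, cell-free; fluorescent substrate readout after 1 h. Screened at 25 uM single concentration, duplicate; hits retested in concentration series. Activity relative to DMSO baseline, loss-of-signal.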

[10] = target: human AKT serine/threonine Kinase 2 (AKT2), AKT2 (gene 208) (UniProt P31751); assay: NVS_ENZ_hAKT2: NovaScreen (NVS) Enzymatic Assay for human AKT serine/threonine Kinase 2 (AKT2) (AID 2283141)
How it was run: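 Cell-free fluorescence/electrophoretic mobility shift readout of recombinant human AKT2 activity, 1 h after chemical dosing. Duplicate primary screen at 25 uM, then singleton concentration-response up to 50 uM; loss of signal versus DMSO baseline.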

[11] = target: rat CYP2A2, Cyp2a2 (gene 24895) (UniProt P15149); assay: NVS_ADME_rCYP2A2: NovaScreen (NVS) CYP450-related Enzyme Activity (ADME) Assay for rat CYP2A2 (AID 2283116)
rat CYP2A2, Cyp2a2 (gene 24895), sequence (P15149 whole entry, looked up): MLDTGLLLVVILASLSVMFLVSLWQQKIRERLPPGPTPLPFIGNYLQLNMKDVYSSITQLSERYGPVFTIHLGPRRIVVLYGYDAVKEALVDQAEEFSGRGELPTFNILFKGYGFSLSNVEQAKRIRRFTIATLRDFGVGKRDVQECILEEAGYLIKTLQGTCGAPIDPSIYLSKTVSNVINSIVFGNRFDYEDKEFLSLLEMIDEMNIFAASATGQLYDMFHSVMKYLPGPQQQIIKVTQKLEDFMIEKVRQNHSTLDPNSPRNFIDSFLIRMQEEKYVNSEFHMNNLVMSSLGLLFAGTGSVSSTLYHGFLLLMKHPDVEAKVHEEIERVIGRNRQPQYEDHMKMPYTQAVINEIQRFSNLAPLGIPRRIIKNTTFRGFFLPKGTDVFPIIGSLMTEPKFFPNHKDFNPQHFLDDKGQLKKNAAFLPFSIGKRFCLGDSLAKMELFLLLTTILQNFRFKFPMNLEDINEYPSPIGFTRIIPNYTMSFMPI
How it was run: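 Compounds first tested in duplicate at 10 uM, then in singleton concentration series up to 20 uM when over threshold. Activity of the recombinant enzyme read by fluorescence at 0.2 h, normalised to acetonitrile vehicle.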

rat CYP3A1, gene 25642 = assay: NVS_ADME_rCYP3A1: NovaScreen (NVS) CYP450-related Enzyme Activity (ADME) Assay for rat CYP3A1 (AID 2283126)
How it was run: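 Compounds went first at 10 uM duplicate, then to series with 20 uM maximum. Fluorescence from substrate turnover by the recombinant enzyme was measured 0.5 h post-dosing, inhibition scored against acetonitrile vehicle.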

[12] = target: rat CYP3A2, Cyp3a2 (gene 266682) (UniProt P05183); assay: NVS_ADME_rCYP3A2: NovaScreen (NVS) CYP450-related Enzyme Activity (ADME) Assay for rat CYP3A2 (AID 2283128)
How it was run: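 Fluorescence readout of extracted rat CYP3A2 activity 0.5 h post-dose, acetonitrile as negative control. Single-point testing in duplicate at 10 uM, followed by concentration series to a 20 uM maximum for actives.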

[13] = target: human Acid Phosphatase 1 (ACP1), ACP1 (gene 52) (UniProt P24666); assay: NVS_ENZ_hACP1: NovaScreen (NVS) Enzymatic Assay for human Acid Phosphatase 1 (ACP1) (AID 2283136)
How it was run: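 Cell-free fluorescence read-out of phosphatase activity, substrate and product separated by mobility shift, taken 1.5 h after compound addition; protein produced in Sf9. Single 25 uM duplicate screen, followed by concentration series for actives, scored as signal loss relative to DMSO.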

[14] = target: human Caspase 4 (CASP4), CASP4 (gene 837) (UniProt P49662); assay: NVS_ENZ_hCASP4: NovaScreen (NVS) Enzymatic Assay for human Caspase 4 (CASP4) (AID 2283143)
human Caspase 4 (CASP4), CASP4 (gene 837), sequence (P49662 whole entry, looked up): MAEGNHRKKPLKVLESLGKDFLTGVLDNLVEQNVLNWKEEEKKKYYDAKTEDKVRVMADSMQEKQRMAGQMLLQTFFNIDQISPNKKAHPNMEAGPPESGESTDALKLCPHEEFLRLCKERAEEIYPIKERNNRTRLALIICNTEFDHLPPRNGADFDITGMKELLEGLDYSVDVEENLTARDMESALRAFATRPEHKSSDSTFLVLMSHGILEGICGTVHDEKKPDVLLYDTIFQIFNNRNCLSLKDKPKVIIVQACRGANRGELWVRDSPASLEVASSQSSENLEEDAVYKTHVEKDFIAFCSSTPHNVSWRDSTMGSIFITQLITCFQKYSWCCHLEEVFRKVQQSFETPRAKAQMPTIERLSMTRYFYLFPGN
How it was run: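 Compounds were first tested in duplicate at 25 uM, and hits were titrated singly to a 50 uM maximum. Recombinant protease from E. coli was read by fluorescence 2 h post-dose, and activity loss was fitted against the DMSO baseline.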

SMILES: CN(C)C(=O)NC1(c2ccccc2)CCN(CC[C@@]2(c3ccc(F)c(F)c3)CN(C(=O)c3ccccc3)CCO2)CC1
- AC50 [1]: 5.63 µM (active)
- outcome [2]: inactive
- outcome [3]: inactive
- outcome (Caspase-3 (Homo sapiens)): inactive

SMILES: CC(C)(O)c1ccc(CNC(=O)c2cccnc2Oc2ccc(F)cc2)cc1
- AC50 [2]: 4.26 µM (active)

SMILES: CCCCCCCCCC[N+](C)(C)[O-]
- AC50 [4]: 2.69 µM (active)
- outcome [2]: inactive

SMILES: CC(=O)OCC(COC(C)=O)OC(C)=O
- outcome [1]: inactive

SMILES: O=C(Oc1ccccc1)c1cccc(C(=O)Oc2ccccc2)c1
- outcome (CDK2 (gene 1017)): inactive
- outcome [5]: inactive

SMILES: O=C(O)CC(O)(CC(=O)O)C(=O)O
- outcome [6]: inactive

SMILES: O=Cc1ccccc1C=O
- outcome [7]: inactive

SMILES: CC(C)c1cccc(C(C)C)c1
- AC50 [2]: 10 µM (active)
- outcome [8]: inactive

SMILES: CC(C)COC(=O)CCCCC(=O)OCC(C)C
- AC50 [9]: 36.1 µM (active)

SMILES: C=CCCCCCCCCCCCC
- outcome [5]: inactive

SMILES: CCCCCCCC(=O)OC
- outcome (Caspase-3 (Homo sapiens)): inactive

SMILES: CCCCCCCCCCCCCCOS(=O)(=O)O
- AC50 [7]: 2.27 µM (active)
- AC50 [3]: 14.2 µM (active)
- AC50 [9]: 1.77 µM (active)
- AC50 [10]: 13.3 µM (active)
- AC50 [6]: 9.44 µM (active)

SMILES: Nc1nc(Cl)nc2c1ncn2[C@H]1C[C@H](O)[C@@H](CO)O1
- outcome [6]: inactive

SMILES: CC(=O)O[C@]1(C(C)=O)CC[C@H]2[C@@H]3C=C(Cl)C4=CC(=O)[C@@H]5C[C@@H]5[C@]4(C)[C@H]3CC[C@@]21C
- AC50 [11]: 832 nM (active) and 2.03 µM (active) and 1.28 µM (active)
- AC50 (rat CYP3A1, gene 25642): 1.2 µM (active)
- AC50 [12]: 1.42 µM (active)

SMILES: Cc1cc(Cc2ccc(N)c(C)c2)ccc1N
- AC50 [2]: 7.05 µM (active)

SMILES: COc1ccc(OC(F)(F)F)cc1CN[C@H]1CCCN[C@H]1c1ccccc1
- outcome [13]: inactive
- outcome [3]: inactive
- outcome (CDK2 (gene 1017)): inactive
- outcome [5]: inactive
- outcome [6]: inactive

SMILES: O=C1CCCCC1
- outcome [7]: inactive
- outcome (Caspase-3 (Homo sapiens)): inactive

SMILES: Cc1cc(SC2=C(O)C[C@@](CCc3ccc(N)cc3)(C(C)C)OC2=O)c(C(C)(C)C)cc1CO
- AC50 [2]: 7.64 µM (active)
- outcome [9]: inactive

SMILES: CCc1nc(N)nc(N)c1-c1ccc(Cl)cc1
- outcome [9]: inactive

SMILES: CC(N)=O
- outcome [5]: inactive

SMILES: CC(COCC(C)OC(=O)c1ccccc1)OC(=O)c1ccccc1 (stereo not drawn)
- AC50 [2]: 2.27 µM (active)

SMILES: O=C(O)c1[nH]n(-c2ccc(S(=O)(=O)O)cc2)c(=O)c1N=Nc1ccc(S(=O)(=O)O)cc1
- outcome [14]: inactive
- AC50 [8]: 7.11 µM (active)

SMILES: CCCC(=O)O
- outcome [3]: inactive

SMILES: CN(C)CCCN1c2ccccc2Sc2ccc(Cl)cc21
- outcome [9]: inactive

SMILES: Cn1cnc2c1c(=O)[nH]c(=O)n2C
- outcome [7]: inactive

SMILES: CC(C)(C)c1ccccc1
- outcome [9]: inactive

SMILES: O=C1c2c(O)cccc2Cc2cccc(O)c21
- AC50 [7]: 0.235 µM (active)
- outcome [3]: inactive
- AC50 (Caspase-3 (Homo sapiens)): 13.1 µM (active)
- AC50 [9]: 1.22 µM (active)
- AC50 [10]: 16 µM (active)
- AC50 [14]: 4.5 µM (active)
- AC50 [8]: 7.92 µM (active)

SMILES: CC(=O)CC(c1ccccc1)c1c(O)c2ccccc2oc1=O (stereo not drawn)
- outcome [2]: inactive
